These results are taken from PubChem BioAssay.

For this test, the target named is Torsin-1A (Homo sapiens) (UniProt O14656). Kind of test: small-molecule binders of mutant TOR1A in lysate, primary screen, cell lysate, small-molecule microarray, COS7 lysate, 635/667 nm fluorescence (AID 1150).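 Also: score pools 667 nm emission and signal to noise measuring lysate protein binding.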 As to conditions: COS7 hTOR1A mutant lysate, 635 nm fluorescence, higher = more signal.
Sequence of Torsin-1A (Homo sapiens) (O14656 whole entry, looked up): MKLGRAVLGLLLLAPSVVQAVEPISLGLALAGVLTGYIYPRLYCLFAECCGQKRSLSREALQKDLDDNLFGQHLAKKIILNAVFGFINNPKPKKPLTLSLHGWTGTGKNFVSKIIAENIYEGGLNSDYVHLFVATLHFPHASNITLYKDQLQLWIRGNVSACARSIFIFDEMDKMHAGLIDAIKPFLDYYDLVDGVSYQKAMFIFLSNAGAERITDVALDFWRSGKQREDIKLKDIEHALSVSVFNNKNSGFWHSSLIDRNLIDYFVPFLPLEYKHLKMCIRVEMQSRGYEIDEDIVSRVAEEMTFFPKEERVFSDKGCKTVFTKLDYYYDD
For the compound `C=CCC(OC(C)=O)[C@@H]1[C@@H](N(Cc2cc3ccccc3o2)C(=O)c2ccc(C)cc2)c2cc(OCCCO)ccc2N1C(=O)c1ccc2ccccc2c1` (stereo partly specified), the composite z-score is -0.0172. Compound `COc1c(C)cc(-c2cc3c(c(-c4ccc(Oc5ccccc5)cc4)n2)[Si](C(C)C)(C(C)C)OC3)cc1C` showed a composite z-score of 0.164. `COc1ccc([Si](C)(C)[C@@H]2[C@@H](CC(=O)N3CCC[C@H]3CO)O[C@]3(C(=O)N(C)c4c(Br)cc(C)cc43)[C@H]2C)cc1` yielded a composite z-score of 0.67. The result for `CCC(CC)C(O)C1C=CC2C(=O)N(c3ccccc3)C(=O)C2N1Nc1ccc(C#N)cc1` (stereo unspecified) reads 0.775; that for `C=CCC(OC(C)=O)[C@@H]1[C@@H](N(Cc2ccc(-c3ccccc3)cc2)C(=O)Cc2ccc(F)cc2)c2cc(OCCCO)ccc2N1C(=O)c1ccc2ccccc2n1` (stereo partly specified), 0.0886. Then `C=C[C@@H](COC(C)=O)N(Cc1ccccc1[N+](=O)[O-])S(=O)(=O)c1ccc(Br)cc1`, with 1.58; and `COCCOC(=O)N1C(=O)[C@@]2(c3cc(C#CC4=CCCCC4)ccc31)[C@H](C(=O)NC[C@H](O)c1ccccc1)[C@H]1C(=O)O[C@H](c3ccccc3)[C@H](c3ccccc3)N1[C@@H]2c1ccc(O)cc1`, with 0.652. Then `[N-]=[N+]=Nc1ccccc1[C@@H]1OC(c2ccc(OCCCO)cc2)=N[C@]1(CCS(=O)(=O)c1ccccc1)C(=O)N1CCOCC1`, with 1.63. Compound `Cc1ccc(S[C@]2(C(=O)NCC(C)C)CC(=O)N(Cc3ccccc3Cl)[C@@H]2c2ccc(CO)cc2)cc1` registered a composite z-score of 0.961. The result for `CC(C)C(=C=CC[C@@H](O)c1ccccc1OCCO)C[C@@H](O)c1ccccn1` reads -0.303; that for `O=C1O[C@H](c2ccccc2)[C@H](c2ccccc2)N2[C@H]1[C@@H](C(=O)NC[C@H](O)c1ccccc1)[C@]1(C(=O)Nc3ccc(C#CCCO)cc31)[C@H]2c1ccc(O)cc1`, -1.36. The result for `COCCOC(=O)N1C(=O)[C@@]2(c3cc(C#CCNC(N)=O)ccc31)[C@H](c1ccccc1OCCO)N1[C@H](c3ccccc3)[C@H](c3ccccc3)OC(=O)[C@H]1[C@@H]2C(N)=O` reads 0.41; that for `O=C1C2C=CC(C(O)c3cccs3)N(Nc3ccccc3F)C2C(=O)N1c1ccccc1` (stereo unspecified), 0.605; that for `COCCOC(=O)N1C(=O)[C@@]2(c3cc(C#Cc4ccc(OC)cc4)ccc31)[C@H](C(=O)N1CCN(c3ncccn3)CC1)[C@H]1C(=O)O[C@H](c3ccccc3)[C@H](c3ccccc3)N1[C@@H]2c1ccc(O)cc1`, -0.007.

Take `COC(=O)c1ccc(C23CC2(C(NP(=O)(c2ccccc2)c2ccccc2)c2ccccc2)C3)cc1` (stereo unspecified): the composite z-score is 1.64.

In turn, `CS(=O)(=O)CCOC(=O)C1=CC(CCCO)=CC(c2cccs2)N(Cc2cc3c(cc2Br)OCO3)C=C1C(=O)OCCS(C)(=O)=O` (stereo unspecified) came in with a composite z-score of 1.16. With `CC(C)c1ccc(NN2C(C(O)c3ccc(N(C)C)cc3)C=CC3C(=O)N(c4ccccc4)C(=O)C32)cc1` (stereo unspecified), the composite z-score is 0.658.

`COCCOC(=O)N1C(=O)[C@@]2(c3cc(C#CCC(C(=O)OC)C(=O)OC)ccc31)[C@H](c1ccc(O)cc1)N1[C@H](c3ccccc3)[C@H](c3ccccc3)OC(=O)[C@H]1[C@@H]2C(N)=O` registered a composite z-score of 1.35. Then `COc1ccc([Si](C)(C)[C@@H]2[C@@H](CCn3cc([C@H](O)c4ccccc4)nn3)O[C@]3(C(=O)N(Cc4ccc(N5C(=O)c6cccc7cccc5c67)cc4)c4ccccc43)[C@H]2C)cc1`, with -0.169. Then `CCOC(=O)C1=CC[C@@H](c2ccccc2)N(S(=O)(=O)c2ccc(C)cc2)[C@H]1C(=O)OCC`, with 0.523; and `CCCCCN1CC=CC23O[C@@H]4/C=C\CCCOC(=O)C4[C@H]2C(=O)N(CCCCCCO)[C@@H]3C1=O` (stereo partly specified), with 0.474; and `COCCOC(=O)N1C(=O)[C@@]2(c3ccccc31)[C@H](C(=O)NC[C@H](O)c1ccccc1)[C@H]1C(=O)O[C@H](c3ccccc3)[C@H](c3ccccc3)N1[C@@H]2c1ccc(OCCO)cc1`, with 0.857. Then `CC(=O)Nc1cc(Br)ccc1C(=O)O`, with 0.0517; and `CN(C)C(=O)[C@@]1(CCC(=O)OC(C)(C)C)N=C(c2ccc(OCCCO)cc2)O[C@H]1c1ccccc1`, with 1.74. `C=CCOC(=O)[C@@H]1[C@H]2C(=O)O[C@H](c3ccccc3)[C@H](c3ccccc3)N2[C@H](c2ccc(OCCOC(=O)[C@@H]3C[C@@H]4C(=O)N[C@@H](Cc5ccccc5)C(=O)N4[C@@H]3c3cccc(OCCO)c3)cc2)[C@@]12C(=O)Nc1ccc(I)cc12` showed a composite z-score of 0.731.

In turn, `COc1cc2c(cc1O)C(C)N(Cc1cccc(OC(F)(F)F)c1)CC2` (stereo unspecified) gave a composite z-score of 1.91. Then `CC(C)CNC(=O)[C@@]1(c2ccc([N+](=O)[O-])cc2)CC(=O)N(CC23CC4CC(CC(C4)C2)C3)[C@@H]1c1ccc(CO)cc1`, with 0.395; and `COc1ccc([Si](C)(C)[C@@H]2[C@@H](CC(=O)N(CCO)Cc3ccccc3)O[C@]3(C(=O)N(C)c4ccccc43)[C@H]2C)cc1`, with 0.152. The result for `CC(C)N1C(=O)C[C@@](C(=O)NCc2ccccc2)(c2ccc([N+](=O)[O-])cc2)[C@H]1c1ccc(CO)cc1` reads 0.529. The result for `O=C1C2C=CC(C(O)c3ccc(B(O)O)cc3)N(Nc3ccccc3)C2C(=O)N1c1ccccc1` (stereo unspecified) reads -0.724; that for `O=C(CCN1CCOCC1)c1cccc(O)c1`, 1.38; that for `C=CC[C@]1(C(=O)N2CCOCC2)N=C(c2ccc(OCCCO)cc2)O[C@H]1c1ccccc1`, 0.96. `C=CC(=C)C1=CCO[C@@H]1[C@H]1CCCN1S(=O)(=O)c1ccccc1[N+](=O)[O-]` had a composite z-score of 0.136. Then `COc1ccc(C#Cc2ccc3c(c2)[C@]2(C(=O)N3)[C@H](c3ccc(O)cc3)N3[C@H](c4ccccc4)[C@H](c4ccccc4)OC(=O)[C@H]3[C@@H]2C(=O)NC[C@H](O)c2ccccc2)cc1`, with 0.488; and `CN1C=C(C(=O)OCCS(C)(=O)=O)C(C(=O)OCCS(C)(=O)=O)=CC(CCCO)=CC1C1CC1` (stereo unspecified), with 0.344; and `C=CC[C@@]1(C(=O)NCC(O)CO)N=C(c2ccc(OCCCO)cc2)O[C@@H]1c1ccccc1N=[N+]=[N-]` (stereo partly specified), with 1.48.
